{"source": "PubChem BioAssay", "note": "Unmarked numbers belong to inactive results. The rule behind the calls is not given here. Where a SMILES comes first, the peptide text is derived from it. The star is where a group is joined. Boc = CC(C)(C)OC(=O)*", "data": [{"target": "Pantothenate synthetase (Mycobacterium tuberculosis (strain ATCC 25618 / H37Rv)) (UniProt P9WIL5)", "sequence (P9WIL5 whole entry, looked up)": "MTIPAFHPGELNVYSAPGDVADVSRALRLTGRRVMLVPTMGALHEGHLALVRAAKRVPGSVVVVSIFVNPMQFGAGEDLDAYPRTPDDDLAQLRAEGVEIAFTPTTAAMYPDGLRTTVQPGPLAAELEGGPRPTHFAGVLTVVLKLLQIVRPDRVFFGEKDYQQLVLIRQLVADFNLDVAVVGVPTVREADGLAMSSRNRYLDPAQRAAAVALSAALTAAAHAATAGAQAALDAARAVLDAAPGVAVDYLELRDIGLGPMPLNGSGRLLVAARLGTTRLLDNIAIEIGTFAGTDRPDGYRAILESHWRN", "test": "Coupled enzyme confirmation of inhibitors against recombinant Mtb PanC (AID 375);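 note: 0% = full reaction with vehicle and 100% = no enzyme background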", "conditions": "coupled enzyme assay; at 10 µM, hits give high values", "units": {"inhibition": "%"}, "values": [{"smiles": "COc1cc2c(cc1NCc1ccccn1)oc1ccccc12", "inhibition": 0}, {"smiles": "CC1CCN(c2nc3c(c(=O)n(C)c(=O)n3C)n2Cc2ccccc2)CC1", "inhibition": 0}, {"smiles": "CCOc1ccccc1NC(=O)CC1Nc2cc(C)c(C)cc2NC1=O", "note": "(centres undefined)", "inhibition": 0}, {"smiles": "COc1ccc(N2CCC(CNS(=O)(=O)c3cccc(C(F)(F)F)c3)C2)cc1", "note": "(centres undefined)", "inhibition": 5}, {"smiles": "CC(C)CCSc1nc2c(c(=O)[nH]c(=O)n2C)n1CCCc1ccccc1", "inhibition": 0}, {"smiles": "CCOC(=O)c1cc(-c2ccco2)nc2c1c(C)nn2CCC#N", "inhibition": 0}, {"smiles": "Cc1cc(C)cc(OCC(=O)NC2=NCCS2)c1", "inhibition": 0}, {"smiles": "Cc1cc(C)c2c(n1)sc1c(N3CCOCC3)ncnc12", "inhibition": 5}, {"smiles": "COc1ccc(Cc2nc(-c3ccc(Br)cc3)no2)cc1", "inhibition": 7}, {"smiles": "O=C(CN1C(=O)COc2ccccc21)N(Cc1cccnc1)Cc1ccccc1F", "inhibition": 0}, {"smiles": "O=C(CSc1nnc(C2CC2)n1Cc1ccccc1)c1ccc(S(=O)(=O)N2CCOCC2)cc1", "inhibition": 0}, {"smiles": "CC(C)CCN(C)C1CCN(S(=O)(=O)c2ccc(F)cc2)CC1", "inhibition": 0}, {"smiles": "CC(C)(C)c1nc(CN2CCOCC2)ccc1O", "inhibition": 1}, {"smiles": "C=CCN(CC=C)C(=O)Nc1cc(Cl)ccc1OC", "inhibition": 0}, {"smiles": "CCc1nnc(NC(=O)CSc2nnc(-c3ccoc3C)n2CC(C)C)s1", "inhibition": 0}, {"smiles": "COc1ccc(N2C(=O)C3CCCN3C2c2ccc(F)cc2)cc1Cl", "note": "(centres undefined)", "inhibition": 1}, {"smiles": "Cn1c(=O)c2c(nc(SCCCC#N)n2Cc2ccccc2F)n(C)c1=O", "inhibition": 0}, {"smiles": "Cc1nc(C)c(C(=O)C2=C(O)C(=O)N(CCN3CCOCC3)C2c2cccnc2)s1", "note": "(centres undefined)", "inhibition": 13}, {"smiles": "O=C(CSC1=NCCS1)NCc1ccco1", "inhibition": 0}, {"smiles": "COc1ccccc1OC(=O)c1ccc2nsnc2c1", "inhibition": 0}, {"smiles": "Cn1c(-c2ccc(F)cc2)cnc1SCC(=O)Nc1ccccc1N1CCOCC1", "inhibition": 0}, {"smiles": "Cc1cccn2c(=O)c3cc(C#N)c(=NC(=O)c4ccncc4)n(Cc4ccco4)c3nc12", "inhibition": 0}, {"smiles": "O=C(CN1C(=O)C2C3C=CC(C3)C2C1=O)NCc1ccc2c(c1)OCO2", "note": "(centres undefined)", "inhibition": 0}, {"smiles": "COC(=O)c1nc2n(n1)C(c1ccc(OC)c(OC)c1)C(C(=O)OC1CCCCC1)=C(C)N2", "note": "(centres undefined)", "inhibition": 0}, {"smiles": "COC(=O)c1cccc(S(=O)(=O)N2CCN(c3nc4ccccc4s3)CC2)c1", "inhibition": 2}, {"smiles": "COc1ccc(CCn2c(-c3ccco3)nc3nc4ccccc4nc32)cc1", "inhibition": 0}, {"smiles": "COc1cc(C(=O)NCC(=O)OCC(=O)c2ccc[nH]2)cc(OC)c1OC", "inhibition": 2}, {"smiles": "CCC(CCC(=O)Nc1cccc(C(=O)O)c1)C(=O)O", "note": "(centres undefined)", "inhibition": 2}, {"smiles": "COc1ccccc1C1/C(=C(\\O)c2c(C)nc3c(C)cccn23)C(=O)C(=O)N1CCCN(C)C", "note": "(centres undefined)", "inhibition": 0}, {"smiles": "N#CCCN1CCN(S(=O)(=O)c2ccc(S(=O)(=O)NC3CCCCC3)cc2)CC1", "inhibition": 0}, {"smiles": "CC(NC(=O)OC(C)(C)C)C(=O)N1CCCC1C(=O)NC(Cc1ccccc1)C(N)=O", "note": "(stereo not drawn) (Boc-Ala-Pro-Phe-NH2; configuration not given here)", "inhibition": 7}, {"smiles": "Nc1nc(CSCc2ccccc2)nc(N2CCOCC2)n1", "inhibition": 1}, {"smiles": "CN(CCc1ccccn1)c1ncnc2[nH]ncc12", "inhibition": 0}, {"smiles": "CN1C(=O)C(O)(CC(=O)c2ccccc2O)c2cc(Br)ccc21", "note": "(centres undefined)", "inhibition": 0}, {"smiles": "O=C(NCc1ccco1)C(c1ccco1)N(C(=O)Cn1nnc2ccccc21)c1ccc2c(c1)CCC2", "note": "(centres undefined)", "inhibition": 0}, {"smiles": "COc1ccc(C(=O)Nc2cccc(-c3nc4ncccc4o3)c2C)cc1OC", "inhibition": 2}, {"smiles": "Cn1cnc2c1c(=O)n(Cc1cccc(Br)c1)c(=O)n2C", "inhibition": 1}, {"smiles": "Cc1cccc(C)c1NC(=O)CS(=O)CC(=O)NC1CCCc2ccccc21", "note": "(centres undefined)", "inhibition": 12}, {"smiles": "COC(=O)Cc1c(C)nc2nc(-c3ccco3)[nH]n2c1=O", "inhibition": 2}]}]}
